From PubChem BioAssay AID449762 (Southern Research Specialized Biocontainment Screening …, 2010)
The whole screen tested about 330,000 compounds, of which about 1,900 (0.58%) were called active. Inconclusive results (about 4%) are left out. The list is a sample of the results. Results with a measured potency or affinity are listed apart. A number with no mark means an inactive call. Rule as the data show it: inconclusive = inhibition above about 70% without an active follow-up result; inactive = below that.

Test: M. tuberculosis growth inhibition, HTS (AID 449762);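 also: bacterial growth assessed after seven days of incubation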
Conditions: M. tuberculosis H37Rv growth inhibition, 7H9 media; at 25 µM; active compounds read high

Row | Structure (SMILES) | inhibition [%]
1 | S=C1NCCOCCOCCOCCOCCNC(=S)NCCOCCOCCOCCOCCN1 | -3.9
2 | N#C/C(=C(/O)COc1ccccc1)c1nc2ccccc2s1 | 56.1
3 | Cc1ccc(SC/C(O)=C(\C#N)c2nc3ccccc3s2)cc1 | 1.37
4 | O=C(CCc1nc(-c2ccccc2)c(-c2ccccc2)o1)OCc1ccc(Br)cc1 | 70.2
5 | O=C(O)CCc1nc(-c2ccccc2)c(-c2ccccc2)o1 | 6.1
6 | O=C(Nc1nc2ccc(S(=O)(=O)N3CCCC3)cc2s1)c1ccco1 | -2.95
7 | COc1ccccc1-n1c(/C=C/c2ccccn2)nc2ccccc2c1=O | -5.93
8 | CC(C)N(C(=S)Nc1cc(S(=O)(=O)N2CCOCC2)ccc1Cl)c1ccccc1 | -5.84
9 | NNC(=O)c1cc(-c2cccs2)nc2ccccc12 | 9.4
10 | Cc1cc(NC(=O)c2cc(-c3cccs3)nc3ccccc23)no1 | -0.3
11 | CC(C)N(C1=N/C(=C\c2ccco2)C(=O)N1c1ccccc1)C(C)C | -0.07
12 | Cc1noc(C(F)(F)F)c1C(=O)NNC(=O)c1cccc(C(F)(F)F)c1 | 3.93
13 | CCOC(=O)C1C(=O)NC(SCC(=O)Nc2nccs2)=C(C#N)C1c1ccccc1OCC (stereo not drawn) | 55.1
14 | CC1CCCCN1CCNC(=O)C1CCCN(S(=O)(=O)c2cccc3nsnc23)C1 (stereo not drawn) | 3.33
15 | CN(C)c1nc(NCc2ccccc2)nc(N/N=C/c2ccc(Br)cc2)n1 | 3.27
16 | CN(C)c1nc(NCc2ccccc2)nc(N/N=C/c2ccc(Cl)cc2Cl)n1 | 9.37
17 | COc1ccc(N2CC(C(=O)O)CC2=O)cc1 (stereo not drawn) | -12.1
18 | COc1ccc(CN=C(C)c2c(C(F)(F)F)[nH]n(-c3nc4ccccc4s3)c2=O)cc1 | -13.3
19 | CCC(=NCc1ccccc1)c1c(C(F)(F)F)[nH]n(-c2nc3ccccc3s2)c1=O | -0.69
20 | COc1ccccc1NC(=O)CSc1nn2c(=O)c(C)nnc2s1 | -20.7
21 | Cc1cc(C)nc(SCCCNCc2c(F)cccc2Cl)n1 | 0.32
22 | Cc1ccc(-n2c(C)nc3ccsc3c2=O)cc1 | 9.48
23 | Cc1ccc(-n2c(Cl)c(Cl)[nH]c(=O)c2=O)cc1 | -6.67
24 | Cc1noc(C)c1COc1ccccc1C(=O)N1CCN(S(=O)(=O)c2ccccc2C(F)(F)F)CC1 | -1.24

Row | Structure (SMILES) | inhibition [%]
25 | COC(=O)c1cccc(NC(=O)Cc2ccccc2[N+](=O)[O-])c1C | 2.19
26 | OC(Cn1cncn1)c1ccc(Cl)cc1 (stereo not drawn) | -4.52
27 | Cc1ccc(CNC(=O)NC23CC4CC(CC(C4)C2)C3)cc1 | 7.32
28 | O=C(NCc1ccccc1)NC12CC3CC(CC(C3)C1)C2 | -2.17
29 | Cc1noc(C)c1COc1ccc(C(=O)OCC(=O)NC2CCCCC2C)cc1 (stereo not drawn) | 48.8
30 | Cc1noc(C)c1COc1ccc(C(=O)OCC(N)=O)cc1 | 12.9
31 | Cc1ccc(N2CC(C(=O)NC3=NCCS3)CC2=O)cc1 (stereo not drawn) | 4.82
32 | COc1ccc(-c2cc(=Nc3c(C)n(C)n(-c4ccccc4)c3=O)c3ccccc3o2)cc1 | 35.5
33 | CCc1ccc2oc(-c3ccc(OC)cc3)cc(=Nc3cccc(C(=O)O)c3)c2c1 | 39.4
34 | CNC(=O)c1cnn(-c2nc(-c3ccc(OC)cc3)cs2)c1C(F)(F)F | 9.09
35 | CCN1CCc2c(OCC(=O)Nc3ccccc3)cccc2C1=O | -8.51
36 | COc1cccc(-c2cc(C(F)(F)F)nc(N3CCC(C)CC3)n2)c1 | 2.81
37 | O=C(COC(=O)C1=COCCO1)Nc1ccccc1 | 65.9
38 | COc1ccc(CNC(=O)COC(=O)C2=COCCO2)cc1 | 12.1
39 | O=C(COC(=O)C1=COCCO1)NCc1ccc(F)cc1 | 5.31
40 | CC(=O)c1cccc(NC(=O)COC(=O)C2=COCCO2)c1 | -0.86
41 | CCCCN1C(=N)N([C@@H](CCC)CN2CCC[C@H]2CN2C(N)=NC[C@@H]2Cc2ccccc2)C[C@H]1[C@H](C)CC | 4.76
42 | CCCCN1C(=N)N([C@@H](C)CN2CCC[C@H]2CN2C(N)=NC[C@@H]2Cc2ccccc2)C[C@H]1Cc1ccccc1 | 67.2
43 | Cc1nc2ccc(NC(=O)N3CCN(c4ccccn4)CC3)cc2s1 | -4.34
44 | O=C(O)c1ccc(N=NN2CCCC2)cc1 | -3.03
45 | CC1CCc2sc(C(=O)NC3CCCCC3)cc2C1 (stereo not drawn) | -9.17
46 | CNC(=O)c1cc2c(s1)CCCCCC2 | -5.87
47 | Nc1cccc(-c2ccc(CO)o2)c1 | 10.1
48 | NC(=O)C1CCN(CC(=O)N2N=CCC2c2ccccc2)CC1 (stereo not drawn) | -1.72

Row | Structure (SMILES) | inhibition [%]
49 | CCC(=O)N1CCc2cc(S(=O)(=O)N3CCCC3)ccc21 | -9.42
50 | Cc1occc1C(=O)NN=C1C2CC3CC(C2)CC1C3 | -8.34
51 | Cc1ccc2c(c1)[nH]c1c(N3CCN(Cc4ccccc4)CC3)ncnc12 | 3.28
52 | COc1ccc(N2CCN(c3ncnc4c3[nH]c3ccccc34)CC2)cc1 | -0.78
53 | COc1cc2[nH]c3c(N4CCN(c5ccc(Cl)cc5)CC4)ncnc3c2cc1OC | -5.15
54 | COc1ccc2[nH]c3c(N4CC(C)OC(C)C4)ncnc3c2c1 (stereo not drawn) | -0.53
55 | Cc1ccc2[nH]c3c(N4CCOCC4)ncnc3c2c1 | -3.57
56 | COc1cc2[nH]c3c(N4CCC(C(N)=O)CC4)ncnc3c2cc1OC | 6.79
57 | O=C(COC(=O)c1ccccc1NS(=O)(=O)c1cccs1)NC1CCCCC1 | 4.13
58 | CCCCOc1ccc(C(=O)NCC(=O)NC2CCC(C)CC2)cc1 (stereo not drawn) | 9.03
59 | Cc1c(NC(=O)Nc2ccc(C(C)(C)C)cc2)c(=O)n(-c2ccccc2)n1C | 1.52
60 | Cc1cc(NC(=O)C(C)C)ncc1NC(=O)c1ccco1 | 4
61 | Cn1c(SCc2ccccn2)nnc1-c1cnccn1 | -3.38
62 | O=S(=O)(Nc1ccccc1N1CCOCC1)c1c(F)cc(F)cc1Br | -10.8
63 | CCN(C[C@H]1N[C@@](CC)(C(=O)OC)[C@H]2C(=O)N(Cc3ccccc3)C(=O)[C@@H]12)C(=O)Nc1ccc(C(F)(F)F)cc1 | -6.29
64 | CCN(C[C@H]1N[C@@](Cc2ccccc2)(C(=O)OC)[C@H]2C(=O)N(Cc3ccccc3)C(=O)[C@@H]12)C(=O)Nc1ccc(F)cc1 | 3.17
65 | O=C(/C=C/c1ccc(OCCCF)cc1)Nc1ccnc(-c2cccnc2)n1 | -3.34
66 | COc1ccc(CNC(=O)/C=C/c2ccc(OCCCF)cc2)cc1 | 0.02
67 | CC(C)(C)NC(=O)C(=O)NNC(=O)c1ccco1 | -5.31
68 | Cc1ccccc1N(CC(=O)NCc1ccncc1)S(C)(=O)=O | 1.64
69 | CSc1ccc(C(=O)C2CCCN(C(=O)c3ccc4c(c3)OCO4)C2)cc1 (stereo not drawn) | 1.02
70 | CSc1ccc(C(=O)C2CCCN(C(=O)c3nonc3C)C2)cc1 (stereo not drawn) | 12.6
71 | Cc1ccc(Cn2c([N+](=O)[O-])cnc2C)cc1 | 2.64
72 | Cc1ccc(S(=O)(=O)N(C)CC(=O)Nc2ccc3c(c2)OCO3)cc1 | -3.43

Row | Structure (SMILES) | inhibition [%]
73 | Cc1ccc(C(=O)OCN2C(=O)c3ccccc3C2=O)c(O)c1 | 2.23
74 | CNC(=O)C12CC3CC(C1)CC(c1ccc(C)cc1)(C3)C2 | 5.19
75 | COc1ccccc1NC(=O)C12CC3CC(C1)CC(c1ccc(C)cc1)(C3)C2 | -6.68
76 | COCC1CCN(Cc2nc(Cc3ccccc3Cl)no2)CC1 | 4.51
77 | COC(=O)Cn1c(=NC(=O)C(C)(C)C)sc2c(C)cc(C)cc21 | -0.87
78 | CC[C@]1(c2ccccc2C)ON(c2ccccc2C(F)(F)F)C1=O | 0.115
79 | CC(C)C[C@]1(c2ccccc2)ON(c2ccccc2C(F)(F)F)C1=O | -1.86
80 | CN1CCN(CCCNC(=O)CCCOc2cc(=O)n(C)c3ccccc23)CC1 | -3.75
81 | CCCCCCCN1C(N(C)C)=NC[C@@H]1Cc1ccccc1 | 1.63
82 | Cc1cccc(-n2ccc(=O)c(C(=O)Nc3ccc(S(=O)(=O)Nc4nccc(C)n4)cc3)n2)c1 | 6.8
83 | CCOC(=O)c1cccc(NS(=O)(=O)c2c(C)[nH]c(C)c2C(=O)N2CCCC2)c1 | 12.7
84 | Cc1cc(NC(=O)/C(C#N)=C/c2ccc(-c3ccc(SC(F)F)cc3)o2)n(-c2ccccc2)n1 | 4.12
85 | COC(=O)/C(C#N)=C/c1ccc(-c2ccc(S(N)(=O)=O)cc2)o1 | -0.94
86 | C=CCn1c(O)c(C(C)=Nc2cccc(C(=O)O)c2)c(=O)[nH]c1=O | -1.56
87 | Cc1cc(C(=O)NNC(=O)c2sccc2C)c(C)o1 | -4.39
88 | CCN1CCN(C(c2cccs2)C(C)NS(=O)(=O)c2ccc(Br)cc2)CC1 (stereo not drawn) | -2.6
89 | O=C(Nc1nccs1)c1ccc(S(=O)(=O)N2CCCCC2)cc1 | -7.33
90 | CSCCC(NC(=O)COc1ccccc1)C(=O)NCCOc1ccc(C)cc1 (stereo not drawn) | 1.39
91 | COc1ccc(OC)c(S(=O)(=O)Nc2cc3c4c(c2)CCC(=O)N4CCC3)c1 | -8.72
92 | Cc1cc(C(=O)CCl)c(C)n1-c1c(C)n(C)n(-c2ccccc2)c1=O | 64.9
93 | CC(=O)c1c(C(C)=O)c(C)n(-c2cccc([N+](=O)[O-])c2)c1C | 4.11
